The values that follow come from PubChem BioAssay (NCATS).

Assay [1] concerns Zika virus NS2B-NS3 protease (linked construct). The experiment in a line: Primary screen NINDS Rhodamine qHTS for Zika virus inhibitors (AID 1347160). Also: % is scaled to controls: 0 for no effect and ±100 for the full control effect; nearly all actives have a fitted effect of over 55% in size. The method, boiled down:
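Enzyme (25 nM, linked NS2B-NS3) was preincubated 15 min with compound in 10 mM Tris-HCl pH 8.0, 0.01% Tween 20. Rhodamine110 substrate (1.5 microM) was then added and fluorescence read at start and after 15 min.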
On the technique in general: qHTS replaces the single test concentration by a dilution series.

For assay [2], the target named is Calcium and integrin-binding protein 1 (Homo sapiens) (UniProt Q99828). Kind of assay: Primary qHTS for Identification of Calcium Integrin Binding Protein 1 (CIB1) Competitor (AID 1508620).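 Also: GST tagged CIB1 binding a fluorescein labelled alphaIIb integrin peptide tracer; top concentration of the series differs between compounds; % is scaled to controls: 0 for no effect and ±100 for the full control effect.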 Put shortly: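 Fluorescence polarization competition: CIB1-GST (1 uM final) preincubated with compound 15 min at room temperature, then FITC-labeled alphaIIb peptide (100 nM final) added for another 15 min. Polarization read at Ex 480/Em 540.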
Chain of Calcium and integrin-binding protein 1 (Homo sapiens) (Q99828 whole entry, looked up): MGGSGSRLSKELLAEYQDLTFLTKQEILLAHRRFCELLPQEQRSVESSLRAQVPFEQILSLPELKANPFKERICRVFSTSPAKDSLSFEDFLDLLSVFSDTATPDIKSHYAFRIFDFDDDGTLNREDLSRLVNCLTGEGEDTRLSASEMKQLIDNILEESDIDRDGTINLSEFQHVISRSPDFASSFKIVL

Assay [3] can be described thus: Primary qHTS for inhibitors of nuclear receptor binding SET domain protein 2 (NSD2) in an isogenic RCH-ACV NSD2 p.E1099K mutant (9B) (AID 1645876). Also: potency is read from the fitted curve at half-maximal effect; nearly all actives have a fitted effect of over 70% in size.
Assay [4] can be described thus: Primary qHTS for inhibitors of nuclear receptor binding SET domain protein 2 (NSD2) in an RCH-ACV wild type WT cells (2C) (AID 1645877). Also: potency is read from the fitted curve at half-maximal effect; nearly all actives have a fitted effect of over 70% in size.
Assay [5] concerns the target Glutathione peroxidase 1 (Homo sapiens) (UniProt P07203). Kind of assay: Primary qHTS Assay for Inhibitors of Recombinant Selenoprotein Glutathione Peroxidase 1 (GPX1) (AID 1845191). Also: nearly all actives have a fitted effect of over 65% in size. As to activity, negative = inhibition: % is scaled to controls: 0 for no effect and ±100 for the full control effect. Put shortly:
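GPX1 10 nM, GR 100 nM, GSH 1 mM, NADPH 0.5 mM, CHP 0.5 mM (final). 30-min cpd preincubation, RT. Ex340/Em450 read t=0, t=15 min.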

Assay [6] has as its target Phospholipid hydroperoxide glutathione peroxidase GPX4 (Homo sapiens) (UniProt P36969). Kind of assay: Primary qHTS Assay for Inhibitors of Recombinant Selenoprotein Glutathione Peroxidase 4 (GPX4) (AID 1845192). Also: % is scaled to controls: 0 for no effect and ±100 for the full control effect; nearly all actives have a fitted effect of over 65% in size. Put shortly: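 qHTS, GR-coupled: GPX4 200 nM + cpd 30 min RT → GSH 1 mM, NADPH 0.5 mM, GR 100 nM → CHP 0.5 mM start; fluor 340/450 at t0 and t15 min; no-enzyme wells as control.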

The nature of assay [7]: Primary fluorescence-based thiol-reactive (MSTI) qHTS assay for identification of artifact compounds. (AID 1845221).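 Also: thiol-reactive compounds lower the probe fluorescence signal; nearly all actives have a fitted effect of over 65% in size.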 The method, boiled down: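 qHTS titration of compound; 4 uM MSTI, PBS pH 7.4, 2% DMSO; 1 h RT, dark; fluorescence 525/598 nm; normalized to Acetyl-MSTI and MSTI; 4-parameter Hill fit.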
The test system of assay [8] is Nanoluciferase (engineered Oplophorus gracilirostris luciferase). The experiment in a line: Primary Nanoluciferase (NLuc) qHTS assay for identification of artifact compounds. (AID 1845222).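 Also: NLuc secreted into diluted conditioned medium of S16 cells.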 Put shortly: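 Using secreted nanoluciferase in S16 culture medium (0.22 um filtered, 1:55 dilution), compounds were preincubated 15 min at RT. Signal was generated with Nano-Glo reagent (1:100) over 5 min.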

In a further assay the test system is HaCat. The experiment in a line: Cytotoxic Profiling of Annotated Libraries Using Quantitative High-Throughput Screening (AID 1296008). Also: nearly all actives have a fitted effect of over 60% in size. Also: potency is read from the fitted curve at half-maximal effect. As to max response: % is scaled to controls: 0 for no effect and ±100 for the full control effect. The note with it: Five cell lines viability, CellTiter-Glo ATP luminescence, 48-72 h; max response: hits give low values. The method, boiled down:
(§1)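 Compounds were pin-transferred onto cells and incubated 48 or 72 hr at 37 degree Celsius, 95% humidity. CellTiter-Glo was added, plates sat 10 min at room temperature, then ATP-coupled luminescence was imaged as the viability read-out.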

The next assay concerns KB-3-1. The description is as above. The note with it: Five cell lines viability, CellTiter-Glo ATP luminescence, 48-72 h; max response: hits give low values. The method, boiled down: as §1
For orientation: In ATP-based viability assays light output follows the ATP content of the culture.

For a further assay, the system named is CASKI. Kind of assay: Primary qHTS to identify gynecologic anti-cancer compounds using libraries of approved drugs and bioactive compounds (AID 1345084). Also: nearly all actives have a fitted effect of over 55% in size. Also: potency is read from the fitted curve at half-maximal effect. As to activity change, negative = cytotoxicity: % is scaled to controls: 0 for no effect and ±100 for the full control effect. The conditions noted are these: Gynecologic cancer cell panel viability, ATPlite luminescence, 48 h; series mostly up to 57.5 µM. The method, boiled down:
(§2)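 Cells, 1,000 per well, were allowed to settle for 16 h at 37 C before compound addition. Five concentrations were tested for 48 h, and viability was read by ATPlite luminescence after 15 min at room temperature.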

In the next assay the test system is JEG-3. The description is as above. The conditions noted are these: Gynecologic cancer cell panel viability, ATPlite luminescence, 48 h; series mostly up to 57.5 µM. Put shortly: as §2
The next assay concerns OV90. The description is as above. The note with it: Gynecologic cancer cell panel viability, ATPlite luminescence, 48 h; series mostly up to 57.5 µM. The method, boiled down: as §2
Assay [9] can be described thus: P-glycoprotein substrates identified in KB-8-5-11 adenocarcinoma cell line, qHTS therapeutic library screen (AID 1346987). Also: nearly all actives have a fitted effect of over 65% in size. Also: potency is read from the fitted curve at half-maximal effect. Put shortly: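 Compounds are pinned in dose-response onto KB-8-5-11 cells (500 cells/well, colchicine-free medium) and left 72 h at 37 degree C. CellTiter-Glo luminescence then yields AC50 values.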
Assay [10] has as its system Zika virus NS2B-NS3 protease (unlinked complex). The experiment in a line: Primary screen GU Rhodamine qHTS for Zika virus inhibitors: Unlinked NS2B-NS3 protease assay (AID 1347159). Also: % is scaled to controls: 0 for no effect and ±100 for the full control effect; nearly all actives have a fitted effect of over 60% in size. Put shortly: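 Enzyme 25 nM in Tris-HCl pH 8.0 + 0.01% Tween 20; compounds up to 114 microM, 15 min RT dark; + Rhod110 substrate 1.5 microM; read t0 and 15 min; delta fluorescence → % inhibition → 4-parameter Hill fit.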

Assay [11] addresses Luciferin 4-monooxygenase (Photinus pyralis) (UniProt P08659). The experiment in a line: Primary firefly luciferase (FLuc) qHTS assay for identification of artifact compounds. (AID 1845220). Also: nearly all actives have a fitted effect of over 60% in size. The conditions noted are these: outcome: dose series up to 54.1 µM unless noted. Put shortly:
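In this counter-screen for luciferase artifacts, test compounds met substrate (10 uM each luciferin and ATP) before 10 nM enzyme started the reaction. Light output was measured 5 min later.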

A further assay relates to CRL-7250. The experiment in a line: qHTS assay to identify novel small-molecules to repurpose for Merkel cell carcinoma treatment (AID 1296009). Also: potency is read from the fitted curve at half-maximal effect; nearly all actives have a fitted effect of over 60% in size. The conditions noted are these: MCC and control cell lines, CellTiter-Glo viability, 72 h; series mostly up to 92 µM. The method, boiled down:
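Viability readout: ATP luminescence (CellTiter-Glo) after 72 hr drug exposure at 37 degree celsius. Dose-response format was 8 points for NPC and 11 points for MIPE; data normalized to in-plate controls.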

A further assay concerns Tov-21-G. The experiment in a line: Primary qHTS to identify gynecologic anti-cancer compounds using libraries of approved drugs and bioactive compounds (AID 1345084). Also: nearly all actives have a fitted effect of over 55% in size. Also: potency is read from the fitted curve at half-maximal effect. The note with it: Gynecologic cancer cell panel viability, ATPlite luminescence, 48 h; series mostly up to 57.5 µM. Put shortly: as §2

Values without a mark were called inactive. Inconclusive results are not listed. The source made the active and inactive calls. Calls follow the shape of the dose curve; as a rule, active = well fitted curve in the direction sought with a large enough effect; inconclusive = small, poorly fitted or top-dose-only effect, or another doubt; inactive = no such curve, though single readings can be large; an effect the other way counts as inactive or inconclusive.

Chain of Glutathione peroxidase 1 (Homo sapiens) (P07203 whole entry, looked up): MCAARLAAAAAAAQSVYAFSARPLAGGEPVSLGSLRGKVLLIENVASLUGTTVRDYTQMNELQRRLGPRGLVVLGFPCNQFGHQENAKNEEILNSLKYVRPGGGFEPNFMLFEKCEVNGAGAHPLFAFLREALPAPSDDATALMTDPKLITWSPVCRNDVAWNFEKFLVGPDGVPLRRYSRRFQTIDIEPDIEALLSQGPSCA
Chain of Phospholipid hydroperoxide glutathione peroxidase GPX4 (Homo sapiens) (P36969 whole entry, looked up): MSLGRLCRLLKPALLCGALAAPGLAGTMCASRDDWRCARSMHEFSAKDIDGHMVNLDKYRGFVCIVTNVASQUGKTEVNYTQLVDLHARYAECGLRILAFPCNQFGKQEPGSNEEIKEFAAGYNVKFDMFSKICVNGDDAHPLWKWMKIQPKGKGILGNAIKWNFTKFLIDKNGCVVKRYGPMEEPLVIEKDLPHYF

For the compound `COc1ccc(CC2C(=O)NC(C)C(=O)N(C)C3Cc4ccc(cc4)Oc4cc(ccc4OC4OC(CO)C(O)C(O)C4O)CC(C(=O)NC(C)C(=O)NC(CCC(=O)O)C(=O)N2C)N(C)C3=O)cc1` (centres undefined), the Potency entry in [1], in [2], in assay [5] and in [6] was “inactive” in each case. Moreover, the Potency in assay [3] was 5.48 µM (active); in assay [4], 4.88 µM (active). Besides, in assay [7], the activity change, negative = thiol reactive was -0.882% [at 11.5 µM]. In addition, the activity, negative = inhibition in [8] is -15.7% [at 11.6 µM]. Besides, in the assay with HaCat, the compound was called inactive. In the assay with KB-3-1, the max response is -29.6%. Further, the activity change, negative = cytotoxicity in the assay with CASKI is -30.7% [at 11.6 µM]; with JEG-3, -7.62% [at 11.6 µM]; in the assay on OV90, -30.8% [at 11.6 µM].
As to `Fc1cc(F)c2c(c1)[C@H]1C=CC[C@H]1C(c1cccnc1)N2` (some centres undefined), the Potency was 4.61 µM (active) in assay [9]; 6.49 µM (active) in assay [3]; 8.17 µM (active) in [4]; 4.11 µM (active) with KB-3-1; 4.61 µM (active) with CRL-7250; 25.1 µM (active) in the assay on JEG-3. In addition, the Potency entry in assay [10], in [1], in assay [2], in assay [5], in assay [6] and in [8] was “inactive” throughout. The compound was called inactive in assay [11].
On to `C=C1[C@@H](O)[C@]2(O)OC[C@]34C2[C@]2(C)C(C[C@H]3OC(=O)[C@H](O)[C@@]14O)C(C)=CC(=O)[C@H]2O` (some centres undefined), for which the Potency entry in [9], in assay [10], in assay [1], in assay [2], in assay [5] and in assay [6] was “inactive” in each case. Moreover, the Potency entry (in [7]; in assay [8]; in the assay with CASKI; in the assay on JEG-3; in the assay on OV90; with Tov-21-G) was “inactive” throughout. In addition, the Potency in [3] was 4.47 µM (active); in assay [4], 3.17 µM (active). For the same compound, the outcome in [11] is “inactive [at 25.7 µM]”. Besides, in the assay with HaCat, the max response is 3.98%.
Consider `COc1ccc(C(C)(C)C)cc1CN[C@H]1C2CCN(CC2)[C@H]1C(c1ccccc1)c1ccccc1`, for which the Potency result in assay [10], in [1], in assay [2], in assay [5], in [6] and in assay [7] was “inactive” throughout. Further, the Potency entry (in assay [8]; in the assay on CASKI; in the assay with JEG-3; with OV90; in the assay on Tov-21-G) was “inactive” throughout. The figures for the Potency (in assay [3]; in [4]; in the assay with HaCat) were 6.49 µM (active), 6.49 µM (active) and 18.4 µM (active), respectively. In assay [11], the result was inactive.
As for `CCOC(=O)C1(CCc2ccccc2)CCN(Cc2ccc(NC(C)=O)cc2)CC1`, the Potency entry in [10], in assay [1], in assay [2], in [5], in assay [6] and in assay [7] was “inactive” throughout. The Potency entry (in assay [8]; in the assay on CASKI; in the assay with JEG-3; with OV90; in the assay on Tov-21-G) was “inactive” throughout. In addition, in [11], the result was inactive. Moreover, in the assay on HaCat, the max response was 1.98%.
`CC1CCCCCC(=O)c2c(O)cc(O)cc2CC(=O)O1` (centres undefined): the Potency result in [9], in assay [10], in [1], in assay [5], in assay [6] and in [7] was “inactive” throughout. The Potency result (in assay [8]; with CASKI; in the assay on JEG-3; in the assay with OV90; with Tov-21-G) was “inactive” throughout. The result (in assay [11]; with HaCat) was inactive. The max response in the assay with KB-3-1 is -18.6%.
